The record followed here is the OligoGym collection.
Also: reference of the scale not given here.

The first test concerns the target RBFOX1. Put plainly: pooled miR-30 sensor sort-seq; sequence = guide strand. Particulars: shRNA.
Sequence TTCTAGAACTTAACAACTCCAC had a sensor-assay potency score (higher = more potent) of -0.286.
Same read-out and setting: the result for TTACATAATATAGCACTCTGGA reads -0.421; that for TACACATGAGGACTTAACCTAT, -0.971; that for TTATTCATTATCTAGCATCTGT, 0.299.
The same measure, in the same setting: for TTTTATTTGTCATTACACGTGC the value was 0.123; for TTGTCTGAGGTCCGGATCCCGG, -1.44.
The same measure, in the same setting: the result for TTGACCAAACATTTGTCTGAGG reads -0.662; that for TTATTTGTCATTACACGTGCTG, 0.199.

In a further test the target is RBM12B. The description is as above. The following applies: shRNA.
For the sequence TAAGTCTTGAAGATTACCGATG, the sensor-assay potency score (higher = more potent) is -1.18.
Still for that read-out and setting: the result for TTATACTGTATCGAAACTGAAT reads -1.19; that for TATCTCTCTCTAGTGACCCTGA, 0.0397; that for TAATAGGAGTTACTCTACCTGA, -0.42.
Still for that read-out and setting: for TAGTCTTCTGCATTTCTGCCTT the value was -0.412.
Same read-out and setting: the result for TAATTGAAGAGCCATATCCAGA reads -1.22.
In turn, TAGATCTTTAATAGCAGCCATA came in with a sensor-assay potency score (higher = more potent) of -1.64.
As to TTAAGTGAACATAAAATCCAAG, the sensor-assay potency score (higher = more potent) was -0.9.
Same read-out and setting: the result for TTTTTGTGAAACATGTCCGGGC reads 0.0214; that for TATGACATTTAAGACCTCCTGA, 0.971; that for ATTTTTGTGAAACATGTCCGGG, -0.845.
On the same count and under the same terms, the result for TAAGTCTTAATAACACCTCTGT reads 0.203.

A further test addresses RBM15B. The test is described as above. Particulars: shRNA.
Regarding TATAGGCAAAGCTATCTCCTTT, the sensor-assay potency score (higher = more potent) is -0.598.
Turning to TTTAAAATAACTGCTTTTGTGA, the sensor-assay potency score (higher = more potent) was -0.54.
Same read-out and setting: for TTTTGTGACACAAACATGACGC the value was 0.652.
Still for that read-out and setting: the result for TTGCTGAGGGAGTTGCTGCTGG reads -0.717; that for TAAGAGGACCGCATAGCCGTTG, -0.808; that for TTTTTCAACACCAGAAGCCCAT, 0.0926.
Same read-out and setting: the result for TCGTGTGACCTCGTCAAGCTTG reads -1.02.
The sequence TTTGACGTGATCAATGGTCCGA gave a sensor-assay potency score (higher = more potent) of 0.695.
Sequence TGTGACACAAACATGACGCTGG yielded a sensor-assay potency score (higher = more potent) of 0.96.
The same measure, in the same setting: for TTGACGTGATCAATGGTCCGAA the value was 0.476.
On the same count and under the same terms, for TTGTGACACAAACATGACGCTG the value was -1.03.

For another test, the target named is RBM28. The description is as above. The following applies: shRNA.
TTGCACAGCTTTATCCTCTTGC returned a sensor-assay potency score (higher = more potent) of 0.184.
Still for that read-out and setting: the result for TTTTGTTTGAGACTTGCACAGC reads -0.43; that for TTGAGGTCTCGCATCACTCTAC, -0.147; that for TTTCTTGGCAACAGTCACGTTG, -0.362.
Same read-out and setting: the result for TTCTTCACCTTCGTCGTCTGAA reads -0.116; that for TCCACTAGTAGCACTCAGCAGC, -1.24.
The same measure, in the same setting: the result for TTATATTGTTCGACCAGCTGGT reads 0.168.
Sequence TTTTCCTAGATACCTGCTCGGA came in with a sensor-assay potency score (higher = more potent) of -0.748.
The same measure, in the same setting: for TTGTCATCTACAGCCTTTGGGA the value was -0.978.
